Each structure is given as a SMILES string. Compounds without any hit were thinned out: in the full panel of roughly 83,000, 20% have a hit.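 How to read the values: 0–100, growth inhibition (40 = 60% inhibited); 0, no net growth; -100 to 0, cell death (-40 = 40% of starting cells died; -100 = all dead).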 A number with no mark means an inactive call. Active and inactive are the calls of the source. Rule for the calls: active = growth percent below 10; inactive = the rest.

The results in this text go back to PubChem BioAssay (NCI).

Holding throughout (assay): NCI-60 one-dose screen, 48 h (100 = growth as untreated, 0 = no growth, -100 = all killed)
Settings in all cases: 10 µM unless noted

In assay [1] the test system is NCI-H23 lung.
The subject of assay [2] is NCI-H226 lung.
Assay [3] deals with NCI-H322M lung.
Assay [4] concerns HOP-62 NSCLC.
Assay [5] concerns NCI-H460 lung.
Assay [6] deals with HOP-92 NSCLC.
For assay [7], the system named is NCI-H522 lung.
Assay [8] deals with A549/ATCC NSCLC.
Assay [9] concerns 786-0 renal.
Assay [10] relates to COLO 205 colon.

For `COc1ccc(C2=NN(c3ccccc3)C(c3ccc(OCc4ccccc4)c(OC)c3)C2)cc1OC` (stereo not given), the growth in [1] is 107%; in [2] it was 124%; in [3], 103%; in [4] it was 109%; in [5], 104%; in [6], 105%. In addition, the growth in assay [7] is 85.4%; in assay [8], 101%; in assay [9], 97.1%; in [10], 94.1%.
For `CCCCSc1nc(NCCc2c[nH]c3ccccc23)c(C#N)c(-c2ccccc2)n1`, the growth in assay [1] is 15.8%; in [2] it was 44.6%; in [3], 83.8%; in [4], 39.7%; in assay [5], 14.5%; in assay [6], -1.67% (active). The growth in assay [7] was 47.4%; in assay [8], 39.1%; in assay [9], 10.6%; in assay [10], 24.8%.
Consider `CCC(C)(C)c1ccc(OCCCCN2CCN(c3ccncc3)CC2)cc1`, for which the growth in assay [1] was 22.1%; in assay [2], 39.8%; in [3] it was 83.9%; in [4], 37.4%; in assay [5] it was 24.9%; in assay [6], 3.82% (active). Besides, the growth is 36% in assay [7], 47.4% in assay [8], -56.4% (active) in assay [9] and -81.9% (active) in assay [10].
Regarding `COc1ccc(C(=O)/C=C/c2ccc(OCc3ccc(F)cc3)c(OC)c2)cc1OC`, the growth in [1] is 26.5%; in assay [2], 46.3%; in [3], 7.43% (active); in assay [4] it was 26.6%; in assay [5], 14.8%; in assay [6], -14.8% (active). Moreover, the growth in assay [7] was 2.98% (active); in assay [8], 11.9%; in assay [9] it was 37.4%; in assay [10], 29.9%.
Consider `COc1cc(/C=C/C(=O)c2nnn(-c3ccc(Cl)cc3)c2C)cc(OC)c1OC`, for which the growth in assay [1] is 26.9%; in assay [2], 40%; in [3], 63.1%; in assay [4], 37.2%; in [5] it was 14.2%; in assay [6] it was 38.7%. The growth in [7] is 28%; in assay [8] it was 34.9%; in assay [9], 65.8%; in assay [10], 41.5%.
Take `COc1ccc(-c2ccnc(SCc3cc4cc(Cl)ccc4[nH]c3=O)n2)cc1`: the growth was 57.8% in assay [1]; -32.1% (active) in [2]; 87.8% in assay [3]; -17.3% (active) in [4]; 19.6% in assay [5]; -32% (active) in assay [6]. The growth was 34.2% in assay [7], 60.7% in assay [8], -25.5% (active) in assay [9] and 105% in [10].
Take `O=C(NNc1ccccc1)n1c(=O)c2ccccc2c(=O)n1-c1ccccc1`: the growth in assay [1] was 100%; in assay [2] it was 95.7%; in assay [3], 98.8%; in assay [4] it was 90.7%; in assay [5] it was 105%; in assay [6], 93.9%. Moreover, the growth in assay [7] is 86.4%; in [8], 83.1%; in assay [9], 92.5%; in [10], 109%.
On to `CC1(C)CC[C@]2(C(=O)Nc3ccccc3)CC[C@]3(C)C(=CCC4[C@@]5(C)C[C@@H](O)[C@H](O)[C@@](C)(CO)C5CC[C@]43C)C2C1` (stereo not given in full), for which the growth in [1] was 75.9%; in assay [2], 54.3%; in [3], 89.7%; in [4], 75.3%; in [5], 51.4%; in assay [6], 39.1%. The growth was 41.6% in assay [7], 39.2% in assay [8], 71.1% in assay [9] and 31.6% in assay [10].
Take `O=C(N=Nc1c(O)[nH]c2ccc([N+](=O)[O-])cc12)c1ccc2nc(-c3ccccc3)[nH]c2c1`: the growth in assay [1] is 64.7%; in assay [2] it was 60.1%; in assay [3] it was 104%; in [4] it was 100%; in assay [5] it was 100%; in assay [6] it was 30.8%. Further, the growth is 17.8% in [7], 106% in [8], 91.4% in assay [9] and 28.4% in assay [10].
Regarding `O=C1Nc2cc(Cl)ccc2/C1=C/c1cccc(OCc2ccccn2)c1`, the growth in [1] is 19.6%; in assay [2], 38.6%; in assay [3], 68.2%; in [4], 17.4%; in assay [5], 13.9%; in assay [6], -3.65% (active). The growth in assay [7] is -42.4% (active); in assay [8], 37.5%; in assay [9], 10.8%; in assay [10], 51.7%.
For `O=c1[nH]n(C(=S)N/N=C/c2ccccc2Cl)c(=O)c2ccccc12`, the growth in assay [1] was -43.6% (active); in assay [2], -19.9% (active); in assay [3], 5.29% (active); in [4], -2.31% (active); in assay [5] it was 14.5%; in [6] it was -0.742% (active). In addition, the growth in assay [7] was -61.7% (active); in [8], 7.02% (active); in assay [9], 12.9%; in assay [10], -60.9% (active).
Regarding `Cc1ccccc1[C@H]1C(C(=O)c2ccc(Cl)cc2)C2(N[C@@H]1c1ccccc1)C(=O)Nc1ccc(Cl)cc12` (stereo not given in full), the growth in assay [1] is -56.2% (active); in assay [2], -60.2% (active); in assay [3], 22.1%; in [4] it was -63.7% (active); in [5], 1.55% (active); in assay [6], -44.4% (active). For the same molecule, the growth in [7] was -48.6% (active); in assay [8], -29.2% (active); in assay [9] it was -39.3% (active); in assay [10], -75.7% (active).
With `C/C(=N\N=C1/C(=O)Nc2ccc(Cl)cc21)c1ccc2c(c1)Nc1ccccc1S2`, the growth in [1] was -28.2% (active); in assay [2], 31.3%; in [3], 28.3%; in assay [4], 19.3%; in assay [5] it was -21.9% (active); in assay [6], -10.5% (active). Further, the growth in assay [7] is -34% (active); in [8], -6.39% (active); in assay [9], -70% (active); in assay [10], -41.7% (active).
